Tests used:
Assay type in all cases: functional
Plasmodium falciparum [1] = test: GSK_TCMDC: Inhibition of Plasmodium falciparum 3D7 in whole red blood cells, using parasite LDH activity as an index of growth. Test compounds present at 2uM
Plasmodium falciparum [2] = test: GSK_TCMDC: Inhibition of Plasmodium falciparum Dd2 in whole red blood cells, using parasite LDH activity as an index of growth. Test compounds present at 2uM
HepG2 = test: GSK_TCMDC: Percent inhibition of human HepG2 cell line. Test compounds present at 10uM.

Structure (SMILES)	Inhibition (Plasmodium falciparum [1]) [%]	Inhibition (Plasmodium falciparum [2]) [%]	Inhibition (HepG2) [%]
COc1ccc2nccc([C@@H](O)CN3CCC(NC(=O)C(c4cccs4)N4CCN(c5ccc(F)cc5)CC4)CC3)c2c1 (stereo partly drawn)	97	45	9
Cl.FC(F)(F)c1ccc(COc2cc(Cl)ccc2Cn2ccnc2)cc1	95	0	13
COc1ccc(N2CCN(c3nc(N)c4cc(OC)c(OC)cc4n3)CC2C)cc1.Cl (stereo not drawn)	95	0	8
CC(C)NCc1ccc(-c2cccc(NC(=O)c3cccc(Cl)c3)c2)cc1.O=C(O)C(F)(F)F	100	87	24
CC(C)CNCc1cccc(-c2ccc(CN(CCCN3CCN(C)CC3)C(=O)/C=C/c3ccccc3)cc2)c1.O=C(O)C(F)(F)F	92	90	48
COc1ccccc1C(C)NCC(=O)Nc1cccc(C(=O)Nc2cccc(C(F)(F)F)c2)c1 (stereo not drawn)	91	39	34
Cc1ccc(O)c(-c2cc(C(=O)Nc3ccc(S(=O)(=O)N4CCCCC4)cc3)[nH]n2)c1	94	98	31
Cc1[nH]c(C)c(-c2ccc(Oc3ccc(Cl)cc3)cc2)c(=O)c1Br	97	96	12
CCOC(=O)c1cn(CC)c2cc(N3CCCCCC3)c(F)cc2c1=O	94	89	0
Cc1ccccc1C1CCN(c2ccc(C(=O)Nc3ccccc3)cn2)CC1.O=C(O)C(F)(F)F	95	94	53
O=C(Nc1ccc(C(F)(F)F)cc1)c1ccc(S(=O)(=O)NC2CCN(CC3CCCCC3)CC2)cc1.O=C(O)C(F)(F)F	100	20	30
NC(=O)c1c(Cl)nc2ccccc2c1Cl	91	0	2
Cc1ccc(S(=O)(=O)O)cc1.N=C(NCCc1c[nH]c2ccccc12)NCc1ccccc1Cl	83	45	16
Br.CC1(C)NC(N)=NC(=N)N1OCCCNC(=O)c1ccc([N+](=O)[O-])cc1	92	97	57
O=CO.c1ccc(-c2ccc(CNCCCNc3nc4ccccc4[nH]3)cc2)cc1	95	0	20
Cc1cc(N2Cc3ccccc3C2)nc(Nc2cccc(C#N)c2)n1	100	97	6
COc1ccc(CC(=O)Nc2ccc(Nc3nc(C)cc(N(C)C)n3)cc2)cc1	97	31	17
O=C(O)C(F)(F)F.O=S(=O)(NCCN1CCCC1)c1ccc(-c2ccccc2CNC2Cc3ccccc3C2)cc1	95	67	19
CC1CN(c2ccc(NC(=O)c3cccs3)cc2)CCN1Cc1cccc(F)c1.O=C(O)C(F)(F)F (stereo not drawn)	96	96	5
CN1CCC(NCc2ccc(-c3cccc(S(=O)(=O)NCC4CCCO4)c3)cc2)CC1.O=C(O)C(F)(F)F (stereo not drawn)	90	0	8
COc1ccc2nccc([C@@H](O)CN3CCC(NC(=O)c4ccc(C5(C(F)(F)F)N=N5)cc4)CC3)c2c1	97	41	8

Structure (SMILES)	Inhibition (Plasmodium falciparum [1]) [%]	Inhibition (Plasmodium falciparum [2]) [%]	Inhibition (HepG2) [%]
O=C(Nc1ccccc1)N(Cc1cccc(-c2cccc(CNCCc3ccccc3)c2)c1)C1CCN(Cc2ccccc2)CC1.O=C(O)C(F)(F)F	100	87	100
N#Cc1ccc2c(c1)CN(C1CCC(NC(=O)/C=C/c3cc(C(F)(F)F)cc(C(F)(F)F)c3)CC1)CCC2 (stereo not drawn)	95	4	34
CN(C)CCOc1ccc(-c2cc(-c3ccncc3)c(-c3ccc(Cl)c(O)c3)o2)cc1.Cl	99	93	0
Cl.O=C(C=Cc1ccc(C(=O)Nc2ccc(C3=NCCN3)cc2)cc1)Nc1ccc(C2=NCCN2)cc1	97	100	0
NC1=NC(c2ccccc2)(c2ccccc2)C(=O)N1CC1CCC1.O=CO	96	74	17
CCCCCCN(C(=O)OCc1ccccc1)C1CCN(C(=O)OC(C)(C)C)CC1C(=O)OCC (stereo not drawn)	96	96	9
COc1ccc2nccc(N3CCC(SCCNS(=O)(=O)c4ccc5c(c4)OCCO5)C3)c2n1.Cl (stereo not drawn)	94	87	36
CN1CCC(Oc2ccc(CN3CC[C@H](NC(=O)c4cc(F)cc(F)c4)C3)c3ccccc23)C1.O=C(O)C(F)(F)F (stereo partly drawn)	98	23	26
CCCCNc1c(CC)c(C)c(C#N)c2nc3ccccc3n12	100	100	3
COc1ccc(C(=O)Nc2ccc3nc(N4CCCCC4)cc(C)c3c2)cc1OC	92	7	15
Nc1cccc(CNCc2ccc(-c3cccc(-c4nc5cc(F)ccc5[nH]4)c3)cc2)c1.O=C(O)C(F)(F)F	100	94	36
COc1ccc2c(=NN=Cc3ccncc3)cc(C)[nH]c2c1	99	95	0
Cc1cc(=NN=Cc2ccc(Cl)cc2)c2ccc(F)cc2[nH]1	100	87	6
O=C(CSc1nccn1C1CCCCC1)Nc1cc(C(F)(F)F)ccc1Cl	96	95	2
Cc1cc(NC(=O)Nc2ccc3nc(C)oc3c2)c2cc(Cl)ccc2n1	100	57	0
Nc1c(Cl)cc(C(O)CNCCCCCCOCCc2ccc(O)cc2)cc1Cl.O=C(O)/C=C/C(=O)O (stereo not drawn)	97	97	13
Cc1cccc2nc(-c3cccc(-c4cccc(CNCCN5CCNCC5)c4)c3)[nH]c12.O=C(O)C(F)(F)F	90	0	11
CC(CCc1ccc(OCc2ccccc2)cc1)NCC(O)c1ccccc1 (stereo not drawn)	86	72	9
COc1ccc(C(=O)N2CCC3(CC2)C(=O)N(CC(=O)NCC2CCCCC2)CN3c2ccccc2)c(OC)c1	100	99	6
O=C(Nc1ccc(-c2cccc(-c3nc4ccccc4[nH]3)c2)cc1)NC1CC1c1ccccc1 (stereo not drawn)	84	6	63
CCNc1cc(C(=O)N[C@@H](Cc2ccccc2)[C@H](O)CNC2CCC(C)(C)C2)cc(N2CCCCS2(=O)=O)c1.Cl (stereo partly drawn)	96	98	3

Structure (SMILES)	Inhibition (Plasmodium falciparum [1]) [%]	Inhibition (Plasmodium falciparum [2]) [%]	Inhibition (HepG2) [%]
COc1cccc(NC(=O)[C@H](C(C)C)n2c(=O)[nH]c3ccccc3c2=O)c1	100	100	0
C#CCCC(=O)Nc1cccc(-c2cccc(-c3nc4cc(C(F)(F)F)ccc4[nH]3)c2)c1	90	45	14
CCCCN(CCCC)CCCN(CCCN(CCCC)CCCC)c1cc(C)nc(Nc2ccc3cc(Br)ccc3c2)n1.Cl	100	99	52
CCCC(C)NC(=O)[C@H](Cc1ccccc1)NC(=O)c1ccc(O)c(-c2ccc(OC)cc2)c1 (stereo partly drawn)	85	1	12
Cc1ccc(N2CCN(CCCCNC(=O)c3ccc(NC(=O)c4ccc(Cl)cc4)cc3)CC2)c(C)c1	95	20	30
CC1(C)CC2CC(C)(CN2C(=O)c2cc(C(C)(C)C)nn2Cc2ccccc2)C1 (stereo not drawn)	86	77	0
Cl.N#Cc1ccc2c(c1)CCN(CCC1CCC(NC(=O)/C=C/c3cccc4ccccc34)CC1)CC2 (stereo not drawn)	96	12	16
COc1ccc(NC(=O)[C@H](Cc2ccccc2)Nc2cc(C)nc(NCCc3ccccc3OC)n2)cc1.O=C(O)C(F)(F)F	100	83	10
Fc1cccc(COc2ccc(Nc3ncnc4cc(/C=C/[C@@H]5CCCN5)sc34)cc2Cl)c1	100	56	17
Cc1cccc2nc(-c3cccc(-c4ccc(NC(=O)NC5CC5c5ccccc5)cc4)c3)[nH]c12 (stereo not drawn)	98	49	25
COc1cccc2cc(C(=O)N[C@@H](CC(C)C)C(=O)N[C@H](C=NN3CCOC3=O)CC(C)C)oc12	90	72	4
COc1cc2c(cc1OC)C(C(=O)Nc1cc(OC)c(OC)c(OC)c1)C(c1ccc(SC)cc1)N(C)C2=O (stereo not drawn)	97	64	14
O=C(/C=C/c1cccc(C(F)(F)F)c1)NCCCCCN1CCN(C(=O)Nc2ccc(Cl)c(Cl)c2)CC1.O=C(O)C(F)(F)F	89	0	29
CC(C)c1cc(Oc2c(I)cc(CCCc3ncc[nH]3)cc2I)ccc1O.Cl	88	1	28
O=C(/C=C/c1ccc(Cl)cc1)NCCCCCN1CCCN(C(=O)Nc2cccc(Cl)c2)CC1	85	10	19
CC1CCCCC1N(C)C1CCN(CCCNC(=O)C=Cc2ccccc2Cl)CC1 (stereo not drawn)	100	14	30
Cc1cccc2nc(-c3cccc(-c4ccc(NC(=O)CCc5c[nH]cn5)cc4)c3)[nH]c12	100	92	3
Cc1cc(N/N=C/c2cccc([N+](=O)[O-])c2)c2cc(F)ccc2n1	100	99	3
O=C(Nc1cc(C(F)(F)F)ccc1N1CCOCC1)C(Cl)(Cl)Cl	100	100	0

— ChEMBL document CHEMBL1157539, “Thousands of chemical starting points for antimalarial lead identification” (Nature, 2010)
